According to PubChem BioAssay AID1159580 (chemical genetic matrix, 2015):
Out of some 5,500 compounds screened, about 2,000 (36%) were called active. Another 18% or so got no clear call; they are omitted. No stated cut-off is given here; in the data, active means normalized growth mostly below about 0.91 (no sharp cut-off); inconclusive means no clear call, values can overlap the other calls; inactive means mostly above about 0.92. This is one part of the list.

Assay: chemical genetic growth profiling, strain panel (AID 1159580);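 further: tested at 20 µM; growth read once vehicle control cultures reached saturation at 30 °C; 1 = growth at the plate median or of vehicle wells; lower values mean less growth of the strain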
Details: S. cerevisiae deletion strains, growth OD

Measured: normalized growth

NC(N)=N/N=C/c1c(Cl)cccc1Cl
active: locus YNL248C, strain rpa49, active compounds read low 0.884
inactive: locus YKL009W, strain mrt4, active compounds read low 1.01 | locus YKL068W, active compounds read low 1.01 | locus YKL085W, strain MDH1 (second series), active compounds read low 1 | locus YKL085W, strain MDH1, active compounds read low 1 | locus YKL160W, strain elf1, active compounds read low 0.983 | locus YKL190W, strain CNB1, active compounds read low 1.01 | locus YKR001C, strain vps1, active compounds read low 1.05 | locus YKR026C, strain gcn3, active compounds read low 0.991 | locus YKR091W, strain srl3, active compounds read low 0.979 | locus YLL001W, strain dnm1, active compounds read low 1.01 | locus YLL026W, active compounds read low 0.977 | locus YLL041C, strain sdh2, active compounds read low 0.981 | locus YLR027C, strain aat2, active compounds read low 0.977 | locus YLR039C, strain RIC1, active compounds read low 0.965 | locus YLR058C, strain SHM2, active compounds read low 1.02 | locus YLR102C, strain apc9, active compounds read low 1.01 | locus YLR113W, strain HOG1, active compounds read low 1 | locus YLR221C, strain rsa3, active compounds read low 0.968 | locus YLR258W, strain gsy2, active compounds read low 0.973 | locus YLR262C, strain YPT6 (second series), active compounds read low 0.978 | locus YLR262C, strain YPT6, active compounds read low 1.02 | locus YLR268W, strain sec22, active compounds read low 1 | locus YLR320W, strain mms22, active compounds read low 0.949 | locus YLR330W, strain CHS5, active compounds read low 1.01 | locus YLR342W, strain FKS1 (second series), active compounds read low 1.02 | locus YLR342W, strain FKS1, active compounds read low 0.977 | locus YLR357W, strain rsc2, active compounds read low 0.972 | locus YLR370C, strain arc18, active compounds read low 0.974 | locus YLR371W, strain rom2, active compounds read low 1.02 | locus YLR384C, strain iki3, active compounds read low 0.99 | locus YLR418C, strain cdc73, active compounds read low 1.02 | locus YML016C, strain PPZ1, active compounds read low 1.01 | locus YML032C, strain rad52, active compounds read low 1.02 | locus YML120C, strain ndi1, active compounds read low 0.977 | locus YML124C, strain tub3, active compounds read low 1.01 | locus YMR058W, strain fet3, active compounds read low 0.971 | locus YMR078C, strain ctf18, active compounds read low 1.02 | locus YMR125W, strain sto1, active compounds read low 0.931 | locus YMR129W, active compounds read low 0.984 | locus YMR205C, strain PFK2, active compounds read low 0.986 | locus YMR223W, strain ubp8, active compounds read low 1.02 | locus YMR231W, strain pep5, active compounds read low 0.987 | locus YMR263W, strain SAP30, active compounds read low 1.01 | locus YMR307W, strain GAS1, active compounds read low 0.988 | locus YNL067W, strain RPL9B, active compounds read low 1.01 | locus YNL071W, strain lat1, active compounds read low 0.982 | locus YNL128W, strain TEP1, active compounds read low 1.02 | locus YNL153C, strain GIM3, active compounds read low 1.01 | locus YNL183C, strain NPR1, active compounds read low 0.952 | locus YNL209W, strain ssb2, active compounds read low 0.968 | locus YNL233W, strain BNI4, active compounds read low 1 | locus YNL250W, strain rad50, active compounds read low 1.04 | locus YNL271C, strain bni1, active compounds read low 1.02 | locus YNL298W, strain CLA4, active compounds read low 1.05 | locus YNL307C, strain MCK1, active compounds read low 1.02 | locus YNL322C, strain KRE1 (second series), active compounds read low 0.956 | locus YNL322C, strain KRE1, active compounds read low 1 | locus YNR049C, strain mso1, active compounds read low 0.966 | locus YNR052C, strain pop2, active compounds read low 1.01 | locus YOL012C, strain htz1 0.878 | locus YOL147C, strain pex11, active compounds read low 1.02 | locus YOR001W, strain rrp6, active compounds read low 0.957 | locus YOR061W, strain CKA2, active compounds read low 1.01 | locus YOR069W, strain VPS5, active compounds read low 1.01 | locus YOR070C, strain gyp1, active compounds read low 0.977 | locus YOR080W, strain dia2, active compounds read low 0.98 | locus YOR083W, strain WHI5, active compounds read low 0.952 | locus YOR106W, strain vam3, active compounds read low 0.993 | locus YOR136W, strain idh2, active compounds read low 1.02 | locus YOR144C, strain elg1, active compounds read low 1.02 | locus YOR184W, strain ser1, active compounds read low 1.02 | locus YOR231W, strain MKK1, active compounds read low 0.987 | locus YOR265W, strain rbl2, active compounds read low 0.985 | locus YOR270C, strain vph1, active compounds read low 0.922 | locus YOR290C, strain snf2, active compounds read low 0.918 | locus YOR316C, strain cot1, active compounds read low 1.01 | locus YPL051W, strain arl3, active compounds read low 0.981 | locus YPL078C, strain atp4, active compounds read low 0.974 | locus YPL106C, strain sse1, active compounds read low 0.921 | locus YPL240C, strain hsp82, active compounds read low 0.977 | locus YPL241C, strain CIN2, active compounds read low 1.02 | locus YPL256C, strain CLN2, active compounds read low 0.987 | locus YPR119W, strain clb2, active compounds read low 1.02 | locus YPR141C, strain kar3, active compounds read low 1.02 | locus YPR163C, strain tif3, active compounds read low 1.02 | locus YPR167C, strain met16, active compounds read low 1.01 | strain wtn01, active compounds read low 1.01
